# Experimental data taken from PubChem BioAssay AID651642 (Sanford-Burnham Center for Chemical Genomics, 2012).
# Activity calls are given as the source filed them.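 The calls were made as follows: active = average half-effect concentration of 10 µM or less in every one of the four cell panels; inactive = the rest.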
# Tested on: H9c2
# Experiment: cardiomyocyte survival under oxidative or metabolic stress – cell-based, panel, H9c2 and HL-1, H2O2, 2-deoxyglucose, ATP luminescence, SAR follow-up (AID 651642)
# Settings: H9c2/HL-1 cardiomyocyte H2O2 oxidative damage, mean of runs, with H2O2
row,SMILES,outcome
1,COc1cc(-c2cc(C(=O)Nc3cccc(C(C)=O)c3)c3ccccc3n2)cc(OC)c1OC,inactive
2,COc1cc(-c2cc(C(=O)NCC(=O)Nc3cccc(C(C)=O)c3)c3cc(Br)ccc3n2)cc(OC)c1OC,active
3,COc1cc(-c2cc(C(=O)Nc3cccc(C(C)=O)c3)c3cc(F)ccc3n2)cc(OC)c1OC,active
4,CCOC(=O)c1cccc(NC(=O)CNC(=O)c2cc(-c3cc(OC)c(OC)c(OC)c3)nc3ccccc23)c1,inactive
5,COc1ccc2c(c1OC)C(=O)N1c3ccccc3C(=O)N(Cc3ccc(C)cc3)C21 (configuration not stated),inactive
6,COc1cc(-c2cc(C(=O)Nc3cccc(C(C)=O)c3)c3ccc(Cl)cc3n2)cc(OC)c1OC,inactive
7,COc1ccc(NC(=O)CNC(=O)c2cc(-c3cc(OC)c(OC)c(OC)c3)nc3ccccc23)cc1,inactive
8,CCOC(=O)c1ccc(NC(=O)c2cc(-c3cc(OC)c(OC)c(OC)c3)nc3ccccc23)cc1,inactive
9,COc1cc(-c2cc(C(=O)Nc3cccc(-c4nn[nH]n4)c3)c3ccccc3n2)cc(OC)c1OC,inactive
10,CCOC(=O)c1ccccc1NC(=O)c1cc(-c2cc(OC)c(OC)c(OC)c2)nc2ccccc12,inactive
11,COc1cccc(CNC(=O)CNC(=O)c2cc(-c3cc(OC)c(OC)c(OC)c3)nc3ccccc23)c1,active
12,COc1cc(-c2cc(C(=O)NCC(=O)Nc3cccc(C(C)=O)c3)c3cc(F)ccc3n2)cc(OC)c1OC,active
13,CCOC(=O)c1cccc(NC(=O)CNC(=O)c2cc(-c3cc(OC)c(OC)c(OC)c3)nc3c(Cl)cccc23)c1,inactive
14,CCOC(=O)c1cccc(NC(=O)c2cc(-c3cc(OC)c(OC)c(OC)c3)nc3ccc(Br)cc23)c1,inactive
15,COc1ccc2c(c1OC)C(=O)N1c3ccccc3C(=O)N(Cc3cccc(Cl)c3Cl)C21 (configuration not stated),inactive
16,COc1cc(-c2cc(C(=O)NCC(=O)O)c3ccccc3n2)cc(OC)c1OC,inactive

row,SMILES,outcome
1,CCOC(=O)c1cccc(NC(=O)c2cc(-c3cc(OC)c(OC)c(OC)c3)nc3ccc(Cl)cc23)c1,inactive
2,COc1ccc2c(c1OC)C(=O)N1c3ccccc3C(=O)N(Cc3ccccc3C)C21 (configuration not stated),inactive
3,COc1cc(-c2cc(C(=O)Nc3cccc(C(=O)Nc4ccccc4)c3)c3ccccc3n2)cc(OC)c1OC,active
4,COc1cc(-c2cc(C(=O)Nc3cccc(C(=O)NCc4ccccc4)c3)c3ccccc3n2)cc(OC)c1OC,active
5,COC(=O)CNC(=O)c1cccc(NC(=O)c2cc(-c3cc(OC)c(OC)c(OC)c3)nc3ccccc23)c1,inactive
6,COc1cc(-c2cc(C(=O)Nc3cccc(C(C)=O)c3)c3cc(Br)ccc3n2)cc(OC)c1OC,inactive
7,COc1cc(-c2cc(C(=O)Nc3cccc(C(C)=O)c3)c3cccc(Cl)c3n2)cc(OC)c1OC,inactive
8,COc1ccc2nc(-c3cc(OC)c(OC)c(OC)c3)cc(C(=O)Nc3cccc(C(C)=O)c3)c2c1,inactive
9,CCOC(=O)c1cccc(NC(=O)CNC(=O)c2cc(-c3cc(OC)c(OC)c(OC)c3)nc3ccc(OC)cc23)c1,active
10,COc1cc(-c2cc(C(=O)Nc3cccc(C(=O)O)c3)c3ccccc3n2)cc(OC)c1OC,inactive
11,CCOC(=O)c1cccc(NC(=O)CNC(=O)c2cc(-c3cc(OC)c(OC)c(OC)c3)nc3ccc(C)cc23)c1,active
12,CCOC(=O)c1cccc(NC(=O)c2cc(-c3cc(OC)c(OC)c(OC)c3)nc3ccc(C)cc23)c1,active
13,COc1ccc2c(c1OC)C(=O)N1c3ccccc3C(=O)N(Cc3ccccc3Br)C21 (configuration not stated),inactive
14,CCOC(=O)c1cccc(NC(=O)CNC(=O)c2cc(-c3cc(OC)c(OC)c(OC)c3)nc3ccc(F)cc23)c1,active
15,COc1ccc2c(c1OC)C(=O)N1c3ccccc3C(=O)N(Cc3ccc(C)cc3C)C21 (configuration not stated),inactive
16,COc1ccc2c(c1OC)C(=O)N1c3ccccc3C(=O)N(Cc3c(Cl)cccc3Cl)C21 (configuration not stated),inactive
